Source: PubChem BioAssay
For some of these results: Results with a measured potency or affinity are listed apart. The source made the active and inactive calls.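 The calls were made as follows, unless noted: active = calcium signal ratio cut to more than 3 SD under the fully stimulated control mean yet still positive, in both repeats and the primary screen; inactive = the rest.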

How the values were obtained:
[1] = system: TRPC4 beta (transient receptor potential cation channel C4), mouse; assay: activators of mouse TRPC4 channel, confirmation, cell-based, Fluo4 calcium, HEK293 TRPC4beta/mu-opioid, duplicates, 10 µM (AID 2426;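 active = fluorescence ratio normalized to control raised more than 50% in primary screen plus both repeat runs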); conditions: Fluo4 calcium fluorescence, at 10 µM; stronger effect = higher value
[2] = system: transient receptor potential cation channel C4 beta (TRPC4), mouse; assay: activators of mouse TRPC4 channel, confirmation, cell-based, second round, Fluo4, HEK293 TRPC4beta/mu-opioid, 1 µM (AID 2461;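 active = primary screen active and over 50% activation in each of two duplicate runs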); conditions: Fluo4 calcium fluorescence, at 1 µM; stronger effect = higher value
[3] = system: TRPC4 (transient receptor potential cation channel C4 beta), mouse; assay: positive allosteric modulators of mouse TRPC4, confirmation, cell-based, second round, Fluo-4, HEK293 TRPC4beta/mu-opioid, 1 µM (AID 2554;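 active = primary screen hit whose fluorescence ratio, in both repeats, exceeds the weak agonist control mean by 3 SD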); conditions: DAMGO EC20, Fluo-4 calcium flux, at 1 µM; stronger effect = higher value
[4] = system: TRPC4 beta (transient receptor potential cation channel C4), mouse; assay: positive allosteric modulators of mouse TRPC4, confirmation, cell-based, Fluo-4, HEK293 TRPC4beta/mu-opioid (AID 2555;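 active = primary screen hit whose calcium fluorescence ratio, in both repeats, exceeds the weak agonist control mean by 3 SD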); conditions: DAMGO EC20, Fluo-4 calcium flux, at 10 µM; stronger effect = higher value
[5] = molecular target: Short transient receptor potential channel 4 (Mus musculus) (UniProt Q9QUQ5); assay: inhibitors of mouse TRPC4 channel, confirmation, cell-based, Fluo4, HEK293 TRPC4beta/mu-opioid (AID 2636;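 active = calcium signal cut by more than 3 SD below the full-agonist control yet still positive, in both repeats and the earlier primary screen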); conditions: DAMGO, Fluo4 calcium flux, at 10 µM; stronger effect = higher value
[6] = molecular target: Short transient receptor potential channel 4 (Mus musculus) (UniProt Q9QUQ5); assay: inhibitors of mouse TRPC4 channel, confirmation, cell-based, second round, Fluo4, HEK293 TRPC4beta/mu-opioid, 1 µM (AID 2637); conditions: Fluo4 calcium flux, DAMGO, at 1 µM; stronger effect = higher value;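 as to inhibition: percent of integrated ratio relative to wells lacking test compound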
[7] = molecular target: Short transient receptor potential channel 4 (Mus musculus) (UniProt Q9QUQ5); assay: mouse TRPC4 channel activators, dose response, cell-based, HEK293 TRPC4/mu-opioid, Fluo-4 calcium (AID 434937;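 active = primary screen activator hit with a dose response curve and TRPC4 channel activation at any tested dose; inactive = no activation, no dose response, or not a primary hit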)
[8] = molecular target: Short transient receptor potential channel 4 (Mus musculus) (UniProt Q9QUQ5); assay: TRPC4 positive allosteric modulators, dose response, cell-based, HEK293 TRPC4/mu-opioid, Fluo-4 calcium, EC20 DAMGO (AID 434941;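 active = earlier screen potentiator hit that boosts the TRPC4 ion channel at some dose, with a dose response; inactive = no potentiation, no dose response, or not a prior hit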;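 also: calcium entry triggered by an EC20 dose of DAMGO at the co-expressed mu-opioid receptor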)
[9] = molecular target: Short transient receptor potential channel 6 (Mus musculus) (UniProt Q61143); assay: inhibition of mouse TRPC6 channel, confirmation, selectivity assay for TRPC4 inhibitor project, cell-based, HEK293, membrane potential dye, duplicate (AID 434948;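 active = active in primary screen and both duplicates, each dropping signal beyond three positive-control SD with fluorescence still positive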); conditions: HEK293 TRPC6, membrane potential dye fluorescence, at 10 µM, stimulated with maximal-effect acetylcholine; stronger effect = higher value
[10] = molecular target: Short transient receptor potential channel 6 (Mus musculus) (UniProt Q61143); assay: activation of mouse TRPC6 channel, confirmation, selectivity assay for TRPC4 activator project, cell-based, HEK293, membrane potential dye, duplicate (AID 434950;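 active = membrane potential signal rise above negative control mean plus 3 SD in both duplicates, also active in the earlier TRPC4 screen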); conditions: HEK293 TRPC6, membrane potential fluorescence, at 10 µM; stronger effect = higher value
[11] = molecular target: Short transient receptor potential channel 6 (Mus musculus) (UniProt Q61143); assay: TRPC6 potentiation by TRPC4 potentiator hits, confirmation, selectivity assay for TRPC4 potentiator project, HEK293 cells, membrane potential dye, duplicate (AID 434952;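 active = compound raising the membrane signal above positive-control mean plus 3 SD in both repeats, and a primary screen hit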); conditions: HEK293 TRPC6, membrane potential dye fluorescence, at 10 µM, maximal acetylcholine added after compound; stronger effect = higher value
[12] = molecular target: Short transient receptor potential channel 4 (Mus musculus) (UniProt Q9QUQ5); assay: calcium flux activators in TRPC4/5HT1a cells, counter-screen for TRPC4 activator project, cell-based, second counter screen, HEK293 TRPC4/5HT1a, Fluo-4 (AID 434977;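 active = calcium signal rise above buffer-control mean plus 5 SD in both duplicates, and also a hit in the primary screen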); conditions: Fluo-4 calcium flux, at 10 µM; stronger effect = higher value
[13] = calcium flux inhibitors in TRPC4/5HT1a cells, confirmation, counter-screen for TRPC4 inhibitor project, cell-based, second counter screen, HEK293 TRPC4/5HT1a, Fluo-4 (AID 434978;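 active = primary screen active whose calcium signal fell more than 3 SD beyond the full-serotonin control mean in both duplicate plates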); conditions: Fluo-4 calcium flux, at 10 µM, serotonin added to trigger calcium flux; stronger effect = higher value
[14] = system: TRPC4 (mouse), co-expressed with 5HT1a in HEK293; assay: calcium flux potentiators in TRPC4/5HT1a cells, confirmation, counter-screen for TRPC4 potentiator project, cell-based, second counter screen, HEK293 TRPC4/5HT1a, Fluo-4 (AID 434979;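 active = signal rise over 3 SD above mean of control wells given weak agonist, in both repeats and first screen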); conditions: Fluo-4 calcium flux, at 10 µM, serotonin added at its EC20 dose; stronger effect = higher value
[15] = calcium flux activation in mu-opioid HEK293 cells, confirmation, counter-screen for TRPC4 activator project, cell-based, HEK293 mu-opioid receptor line (AID 449723;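 active = hit in primary screen, with calcium signal over 5 SD above buffer well mean in both duplicates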;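 also: counter screen cells carry the mu-opioid receptor alone and lack TRPC4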); conditions: Fluo-4 calcium fluorescence, at 10 µM; stronger effect = higher value
[16] = calcium flux enhancement in mu-opioid HEK293 cells, confirmation, counter-screen for TRPC4 allosteric potentiator project, cell-based, HEK293 mu-opioid receptor line (AID 449724;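 active = calcium signal rise more than 3 SD above the low-dose agonist control mean, in both duplicate plates and the primary screen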); conditions: Fluo-4 calcium flux, at 10 µM, compound added before EC20 DAMGO stimulus; stronger effect = higher value

Measured: inhibition

Short transient receptor potential channel 6 (Mus musculus), sequence (Q61143 whole entry, looked up): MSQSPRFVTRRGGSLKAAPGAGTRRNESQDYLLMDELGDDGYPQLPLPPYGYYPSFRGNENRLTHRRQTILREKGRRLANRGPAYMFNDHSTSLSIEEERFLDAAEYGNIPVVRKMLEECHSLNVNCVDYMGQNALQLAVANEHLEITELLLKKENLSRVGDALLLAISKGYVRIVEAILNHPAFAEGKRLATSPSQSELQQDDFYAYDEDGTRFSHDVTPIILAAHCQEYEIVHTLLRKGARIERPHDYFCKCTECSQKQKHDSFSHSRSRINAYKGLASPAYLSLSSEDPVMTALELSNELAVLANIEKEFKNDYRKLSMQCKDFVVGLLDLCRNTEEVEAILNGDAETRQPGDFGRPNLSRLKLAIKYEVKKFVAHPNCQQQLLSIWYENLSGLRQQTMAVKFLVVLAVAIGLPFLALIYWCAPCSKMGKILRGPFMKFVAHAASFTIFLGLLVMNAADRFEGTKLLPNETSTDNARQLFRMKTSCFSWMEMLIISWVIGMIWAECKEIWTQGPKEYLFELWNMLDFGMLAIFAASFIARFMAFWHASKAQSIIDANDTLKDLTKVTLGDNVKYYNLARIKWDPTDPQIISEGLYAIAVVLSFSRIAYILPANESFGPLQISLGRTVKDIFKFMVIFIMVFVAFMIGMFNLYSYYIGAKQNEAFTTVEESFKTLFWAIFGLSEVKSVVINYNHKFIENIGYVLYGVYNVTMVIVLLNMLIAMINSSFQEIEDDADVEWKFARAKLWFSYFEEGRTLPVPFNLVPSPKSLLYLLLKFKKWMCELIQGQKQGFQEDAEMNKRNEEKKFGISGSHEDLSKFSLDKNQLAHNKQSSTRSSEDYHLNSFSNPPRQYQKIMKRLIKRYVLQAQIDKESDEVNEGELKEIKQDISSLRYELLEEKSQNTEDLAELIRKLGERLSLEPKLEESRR
Short transient receptor potential channel 4 (Mus musculus), sequence (Q9QUQ5 whole entry, looked up): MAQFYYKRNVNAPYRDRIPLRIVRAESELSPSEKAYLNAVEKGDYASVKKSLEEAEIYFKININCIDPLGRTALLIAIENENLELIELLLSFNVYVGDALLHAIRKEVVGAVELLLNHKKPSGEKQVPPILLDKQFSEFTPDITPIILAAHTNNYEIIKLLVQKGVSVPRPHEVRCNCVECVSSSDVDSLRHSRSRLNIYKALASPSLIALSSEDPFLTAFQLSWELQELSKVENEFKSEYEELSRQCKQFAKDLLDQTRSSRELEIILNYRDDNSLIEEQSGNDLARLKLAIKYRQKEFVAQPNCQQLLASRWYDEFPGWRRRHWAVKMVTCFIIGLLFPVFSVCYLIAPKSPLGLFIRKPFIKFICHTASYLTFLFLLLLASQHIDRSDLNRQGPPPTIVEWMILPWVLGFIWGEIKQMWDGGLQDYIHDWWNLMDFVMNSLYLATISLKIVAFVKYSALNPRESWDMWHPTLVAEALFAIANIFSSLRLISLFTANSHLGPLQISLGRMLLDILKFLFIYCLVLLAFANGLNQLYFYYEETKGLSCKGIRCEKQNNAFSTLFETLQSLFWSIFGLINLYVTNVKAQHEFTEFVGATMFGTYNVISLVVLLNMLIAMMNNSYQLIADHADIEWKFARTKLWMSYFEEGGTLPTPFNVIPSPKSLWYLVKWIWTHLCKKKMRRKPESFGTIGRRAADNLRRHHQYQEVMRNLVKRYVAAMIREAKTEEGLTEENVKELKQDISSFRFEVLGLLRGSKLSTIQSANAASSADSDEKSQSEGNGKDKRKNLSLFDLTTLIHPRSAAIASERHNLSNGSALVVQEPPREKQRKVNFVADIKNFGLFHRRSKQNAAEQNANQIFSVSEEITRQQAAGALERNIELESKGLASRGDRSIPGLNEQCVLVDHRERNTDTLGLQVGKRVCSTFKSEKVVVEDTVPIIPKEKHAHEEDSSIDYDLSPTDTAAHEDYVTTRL

COc1ccc(NC(=O)c2cccc(N3C(=O)C4CC=C(C)CC4C3=O)c2)c(OC)c1 (configuration not stated)
inactive: [1] | [2] | [3] | [4] | [6] | [7] | [8] | [9] | [10] | [11] | [12] | [13] | [14] | [15] | [16]
active: [5] 75%

CC1CCCN(CCCN2C(=O)C3C(C(=O)Nc4ccc(Cl)cc4)C4C=CC3(O4)C2C(=O)NC2CCCCC2)C1 (configuration not stated)
active: [5] 97% | [6] 63% | [13] 26.1%
inactive: [1] | [2] | [3] | [4] | [7] | [8] | [9] | [10] | [11] | [12] | [14] | [15] | [16]

CN(C)CCCN(Cc1cc2cc3c(cc2[nH]c1=O)OCO3)C(=S)NCc1ccco1
inactive: [1] | [2] | [3] | [4] | [7] | [8] | [9] | [10] | [11] | [12] | [14] | [15] | [16]
active: [5] 93% | [6] 69% | [13] 26.8%

O=[N+]([O-])c1cccc(-c2nnc(C3CC3)o2)c1
inactive: [1] | [2] | [3] | [4] | [7] | [8] | [9] | [10] | [11] | [12] | [13] | [14] | [15] | [16]
active: [5] 68% | [6] 38%

CCCCN(CCCC)/C(N)=N/c1nc(C)cc(C)n1
active: [13] 35.1%
inactive: [1] | [2] | [3] | [4] | [5] | [6] | [7] | [8] | [9] | [10] | [11] | [12] | [14] | [15] | [16]

CCN(CC)CCn1c2ccccc2c2cnc(N)c(C#N)c21
active: [5] 82% | [13] 32.9%
inactive: [1] | [2] | [3] | [4] | [6] | [7] | [8] | [9] | [10] | [11] | [12] | [14] | [15] | [16]

CCC(C)NCCOCCOc1ccccc1-c1ccccc1 (configuration not stated)
inactive: [1] | [2] | [3] | [4] | [6] | [7] | [8] | [9] | [10] | [11] | [12] | [14] | [15] | [16]
active: [5] 77% | [13] 36.9%
